# Source: the supplement of paper PMC3334620
# In all, about 33,000 sequences were measured (“E-score (-0.5 to 0.5)”: median about -0.04, highest 2% from about 0.36 on). The full list was thinned out, with the highest values kept by preference.
# Target: T1, Hmlalpha2 (UniProt P0CY09)
# T1 sequence: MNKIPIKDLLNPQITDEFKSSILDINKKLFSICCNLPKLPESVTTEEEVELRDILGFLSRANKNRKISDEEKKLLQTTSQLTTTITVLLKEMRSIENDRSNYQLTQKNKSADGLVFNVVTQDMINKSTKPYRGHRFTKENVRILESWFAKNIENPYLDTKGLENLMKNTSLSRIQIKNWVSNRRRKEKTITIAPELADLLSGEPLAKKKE
# Assay: PBM E-score (8-mer binding enrichment) (E-score (-0.5 to 0.5)); higher = stronger / more preferred TF binding
# Conditions: protein concentration: 200 nM; construct: GST-full length
# Experimental: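 Universal 'all 10-mer' protein binding microarrays (Agilent AMADID 015681) probed with GST-tagged S. cerevisiae TFs (full-length or DBD) made by in vitro transcription/translation (PURExpress), about 100-200 nM. Bound TF was detected with fluorescent anti-GST. Each ungapped 8-mer (which stands for itself and its reverse complement) is scored by the PBM enrichment score (E-score), a modified Wilcoxon-Mann-Whitney statistic from -0.5 to +0.5, computed with the Universal PBM Analysis Suite. Scale: above 0.35 generally sequence-specific binding.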
row,Sequence,PBM E-score
1,AGATTTAT,0.0596
2,GTTGTGGA,0.0527
3,AGATGTAC,0.121
4,GCGCGTAC,0.225
5,TGCACGAA,0.122
6,GTTGTGTA,0.448
7,GTACACAA,0.373
8,ATGAGAAA,0.0401
9,ATAACAAG,0.352
10,CTTTGGTC,-0.0966
11,AAATGTAA,0.394
12,AGGCCAAG,-0.247
13,GACATACA,0.315
14,GACTACTC,-0.0288
15,GTTTCAGA,-0.0374
16,CTGTAGTC,-0.0729
17,CATGTTTC,0.333
18,CACACGAG,0.152
19,CTACATTC,0.0322
20,AGATAGAA,-0.166
21,TCTACACA,0.445
22,AAGAACTG,-0.178

row,Sequence,PBM E-score
1,AGTGTAAG,0.116
2,ATTGCGTA,0.296
3,ATGTATAC,0.435
4,ACGGGGAA,-0.0619
5,CCCAATGC,-0.198
6,ACCACGCT,-0.134
7,CCAAAAGG,-0.136
8,ATGTTATA,0.418
9,CGGTAAAG,0.00317
10,ACTACAAG,0.267
11,AAGTAGAG,0.018
12,TATCACGA,0.00013
13,ACTCTCCC,-0.283
14,GCGCGTAA,0.416
15,AAACGACA,0.235
16,GACCTCGC,-0.148
17,CGGGAAGC,-0.026
18,TAGTACAA,0.244
19,ATGCACAC,0.106
20,AAGATCCG,-0.207
21,ATCACGCG,0.144
22,TGCTTACA,0.305

row,Sequence,PBM E-score
1,AGACGCCG,-0.154
2,ACACGGGT,0.391
3,CGTCCCCA,-0.224
4,ATGTCATG,0.388
5,GCTCCAGA,-0.207
6,TGTTTAAA,0.34
7,AAACATCT,0.202
8,AACACATG,0.363
9,AATCTGTA,0.186
10,TGCCTACA,0.0851
11,CAACATGG,0.403
12,CGTGTTAA,0.481
13,AGTCGGGG,-0.191
14,CAATCGGC,-0.156
15,ATTCTACA,0.371
16,GCCATTTA,0.00861
17,ACGTCTGC,-0.182
18,ATTAAACA,0.322
19,CCGGCTGC,0.0149
20,GGCCACCC,-0.351
21,CGCATAGC,-0.0965
22,ATTATGTA,0.415

row,Sequence,PBM E-score
1,CTGAATTC,0.0173
2,CTCTAGAG,-0.148
3,AGTGTTAT,0.269
4,ACTTAACG,0.14
5,GACACGAA,0.2
6,GGATAGGA,-0.212
7,AGCATGAG,0.0355
8,CTCCCATC,-0.242
9,TAATAACA,0.387
10,AAGTGTAT,0.194
11,GCGACCAA,-0.0947
12,AGCAATCG,0.108
13,ATTGCCCC,-0.315
14,GAGTGTTA,0.21
15,AGCGCGTA,0.388
16,ACATGCCT,0.3
17,CGCATGTA,0.422
18,GACATGAA,0.204
19,ACCGTAGT,-0.225
20,ATTAACAC,0.455
21,CAGCCGTC,-0.132
22,AACACGCG,0.406

row,Sequence,PBM E-score
1,AAGTGCTG,0.107
2,CAACATAC,0.303
3,AAACATGC,0.37
4,CAAATCTG,-0.0335
5,GTATGTAA,0.477
6,ATACTACA,0.32
7,TCATGTAA,0.482
8,AAACATCC,0.17
9,TCATAGCA,-0.0434
10,GGCATGCA,0.128
11,GGGCAGAA,0.0375
12,CGACATGC,0.311
13,CGACGTTA,0.231
14,AATCGTGC,0.151
15,TGATTACA,0.445
16,AGACACAA,0.172
17,CTGAAAAC,0.1
18,CGATGGAC,0.0281
19,ACCATGGT,-0.0519
20,ATCTACGA,0.014
21,GTTGCGTA,0.378
22,AAACACGA,0.383
